# GIRK2 act = activators of NPY4-receptor-primed GIRK2 channels, summary, cell-based, HEK293, thallium flux; 34,000 tested, under 10 active; HEK293 GIRK2/NPY4 cells, thallium flux fluorescence; AID 1259324, 2017; activation (% efficacy), % for hits at 37.5 µM; G protein-activated inward rectifier potassium channel 2 (Homo sapiens), P48051;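 active = primary screen hit, no activity in plain HEK293 cells, and in GIRK2-only cells above 5% efficacy rising with concentration; inactive = the rest, including fluorescent compounds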;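 note: efficacy is normalized control-subtracted fluorescence 15 s after thallium addition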
# Target sequence (P48051 whole entry, looked up): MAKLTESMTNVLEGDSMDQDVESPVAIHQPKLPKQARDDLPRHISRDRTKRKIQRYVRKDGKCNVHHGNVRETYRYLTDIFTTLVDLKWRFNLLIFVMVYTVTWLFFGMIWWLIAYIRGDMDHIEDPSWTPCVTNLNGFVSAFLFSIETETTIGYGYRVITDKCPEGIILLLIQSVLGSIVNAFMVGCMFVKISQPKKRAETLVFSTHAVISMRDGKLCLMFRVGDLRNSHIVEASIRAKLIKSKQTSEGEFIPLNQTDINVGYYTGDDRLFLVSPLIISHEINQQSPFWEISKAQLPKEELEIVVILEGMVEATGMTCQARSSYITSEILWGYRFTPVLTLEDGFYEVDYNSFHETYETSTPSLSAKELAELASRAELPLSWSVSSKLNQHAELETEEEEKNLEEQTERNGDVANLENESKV
# AMPAR-TARP mod = modulators of GluA2-stargazin AMPA receptor complexes, primary screen, cell-based, membrane potential dye; calls only at 30 µM; actives 3.5% (n = 40,000); HEK293 GluA2+stargazin, membrane potential dye (FDSS), glutamate EC50; hits were called plate by plate, in both directions;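 active = any of four per-well response measures lying three or more SD from its plate-wide compound average, in either direction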
# Active calls of the source: *; i = inactive; . = no result shown; + = active, no number. Shown is part of a subset that was picked to be rich in hits.
SMILES,GIRK2 act,AMPAR-TARP mod
Cc1ccccc1NC(=O)CSc1nc2c(-c3ccccc3)c[nH]c2c(=O)[nH]1,i,.
O=C(c1ccc(OC(F)(F)F)cc1)N1CCCSCC1CN1CCOCC1 (centres undefined),i,.
CC(C)(C)NC(=O)NCC1COC2(CCCCC2)O1 (centres undefined),i,i
COc1cccc(C(=O)Nc2ccc3c(c2)CCC(=O)N3CC(C)C)c1,i,i
COC(=O)CN1CCN(c2nc3c(c(=O)[nH]c(=O)n3C)n2CCc2ccccc2)CC1,.,i
COc1ccc(OC)c(NC(=O)c2nnn(-c3ccccc3)c2C)c1,i,i
COc1ccc(S(=O)(=O)NCC(c2ccsc2)N2CCc3ccccc3C2)cc1F (centres undefined),i,i
COc1ccc(OC)c(S(=O)(=O)Nc2ccc3c(c2)N(S(C)(=O)=O)CCC3)c1,.,i
CCc1ccc(S(=O)(=O)Nc2cc(-c3cn4nc(OC)ccc4n3)ccc2OC)s1,i,.
CCOC(=O)c1ccccc1NC(=O)Cn1cc(-c2ccccc2)c2ncn(CCOC)c(=O)c21,i,+
O=C(NCC1CCN(C(=O)c2cc3ccccc3o2)CC1)c1cc(Cl)ccc1Cl,i,i
CN(C)C(CNC(=O)C(=O)NCc1cccs1)c1cccc2ccccc12 (centres undefined),i,.
Cc1cnc2c(c1SCC(=O)N(C(C)C)C(C)C)c(=O)n(C)c(=O)n2C,i,i
CSc1ccccc1NC(=O)c1ccc(=O)n(Cc2ccccc2Cl)c1,i,+
Cc1ccc(S(=O)(=O)CCCC(=O)N(CCN(C)C)c2nc3c(C)cccc3s2)cc1,i,i
O=C(NC1CCCCCC1)C1c2ccccc2C(=O)N1CCC1=CCCCC1 (centres undefined),i,+
Cc1ccc(-n2c(-c3ccccc3)cn3c4c(=O)n(CCN5CCOCC5)c(=O)n(C)c4nc23)cc1,.,i
Cc1ccc(Cl)cc1N1CCN(C(=O)c2cc3cc(Br)ccc3oc2=O)CC1,i,i
COc1ccc(OC)c(S(=O)(=O)Nc2ccc3c(c2)N(S(=O)(=O)c2ccccc2)CCC3)c1,.,+
Cn1c(-c2ccccn2)nn(CCNC(=O)c2ccccc2SC(F)F)c1=O,i,i
Cc1ccc(CNC(=O)c2cnc3c(c(C)nn3-c3ccc(F)cc3)c2Cl)cc1,i,i
COc1ccc(CCS(=O)(=O)NCC2CCN(Cc3ccccc3)CC2)cc1,i,+
COc1cc2cc(CNc3ccccc3)c(=O)n(CC(=O)Nc3cccc(Cl)c3C)c2cc1OC,.,+
COc1ccc(S(=O)(=O)/C(C#N)=C/N2CCN(Cc3ccccc3)CC2)cc1,i,i
CCOC(=O)N1CCN(C(=O)Cn2cnc3c(nnn3C)c2=O)CC1,i,i
SMILES,GIRK2 act,AMPAR-TARP mod
CS(=O)(=O)N1CCN(CCNC(=O)c2nc3ccccc3s2)CC1,i,i
O=C(NCC(O)(c1cccs1)C1CC1)c1ccsc1 (centres undefined),i,i
COc1cc([N+](=O)[O-])cc2sc(NC(=O)CCCS(=O)(=O)c3ccccc3)nc12,i,+
COc1cc(NC(=O)Nc2ccc(CN3CCN(C)CC3)cc2)cc(OC)c1OC,i,i
O=C(Nc1sc2c(c1-c1nc3ccccc3s1)CCN(Cc1ccccc1)C2)c1cccs1,.,+
Cn1c(O)c(N=Nc2nc3c(c(=O)n(C)c(=O)n3C)n2Cc2ccccc2)c(=O)n(C)c1=O,.,+
Cn1ccc(C(=O)N2CCNC(=O)C2(C)C)n1,i,i
O=C(Nc1c2c(nn1-c1ccccc1)CS(=O)(=O)C2)C(=O)N1CCCCC1,i,i
O=C(Nc1ccc2nccnc2c1)c1ccc2c(c1)OCCO2,i,+
COc1ccc(S(=O)(=O)c2c(C)cc(C)n(CC(=O)Nc3cc(OC)ccc3OC)c2=O)cc1,i,i
CC(=O)N1CCc2c(sc(NC(=O)c3ccccc3)c2-c2nc3ccccc3s2)C1,.,i
COc1ccc(-c2cc(C(=O)NC3CCCCCC3)c3c(C)nn(C4CCS(=O)(=O)C4)c3n2)cc1 (centres undefined),i,i
O=c1n(CCOc2ccccc2)nc2ccc(S(=O)(=O)N3CCCCCC3)cn12,i,i
COc1ccc(Nc2cc(C)nc(-n3cc([N+](=O)[O-])cn3)n2)cc1,i,i
O=C(C1CN(c2nc3c(F)cccc3s2)C1)N1CCN(c2ccccc2O)CC1,i,i
CCn1c(=O)c2c(nc3oc(C)c(C)n32)n(C)c1=O,i,+
O=C(CC1CCCC1)NCCS(=O)(=O)N1CCN(Cc2ccccc2)CC1,i,i
CN(C)C(CNC(=O)c1ccc2ccccc2c1)c1cccs1 (centres undefined),i,i
Cn1c(=O)c2c(nc(NCc3ccccc3)n2CC(=O)N=Nc2c(O)[nH]c3ccccc23)n(C)c1=O,.,+

# Source: PubChem
